From PubChem BioAssay AID686978 (National Center for Advancing Translational Sciences (NCATS), 2013) come the findings set out here.

Values joined by “and” are separate entries in the source; they are usually repeats but may differ in a detail not shown here. Identical values can stand only once. The campaign covered roughly 420,000 compounds. About 64,000 (15%) were called active. Not shown: some 27% with an inconclusive outcome. Calls follow the shape of the dose curve; as a rule, active = well fitted inhibition curve with a large enough effect; inconclusive = small, poorly fitted or top-dose-only effect; inactive = flat fitted curve, though single readings scatter. Not all results are given here. A call without a number means that no potency is given here.
Potency is read from the fitted curve at half-maximal effect.

The experiment is described as follows: qHTS for Inhibitors of human tyrosyl-DNA phosphodiesterase 1 (TDP1): qHTS in cells in absence of CPT. Also: nearly all actives have a fitted effect of over 55% in size. To be noted: DT40 Tdp1-/- hTDP1 cells, no CPT, ATP luminescence, 48 h; activity change, negative = growth inhibition: at 46.2 µM (top of the series). The procedure, abridged:
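Growth of hTDP1-complemented DT40 Tdp1-knockout cells is measured by ATP luminescence after at least 48 hr compound exposure at 37 °C, with DMSO substituting for the 20 nM CPT used in the parallel screen.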
As for `COc1ccccc1CNC(=O)CCCN1C(=O)NC2(CCCC2)C1=O`, the Potency entry was “inactive”.

For the compound `CCS(=O)(=O)n1nc(-c2ccccc2)nc1SCc1ccccc1`, the Potency result was “inactive”.

In the case of `COC(=O)[C@@H](NC(=O)NCc1cccc(OC)c1)C(C)C`, the Potency entry is “inactive”.

As for `CCOC(=O)[C@H]1[C@H]2COc3cc(OC)ccc3[C@@H]2N2C(=O)N(c3ccc(Br)cc3)C(=O)[C@@]12C`, the Potency is 18.4 µM (active).

As to `COc1ccc(C2=NOC(C(=O)NCc3ccco3)C2)cc1OC` (stereo not given), the Potency is 2.59 µM (active).

On to `CC1CCN(S(=O)(=O)c2ccc3c(c2)N(CC(=O)NCCc2ccccc2)C(=O)CO3)CC1`, for which the Potency was 20.6 µM (active).

Take `O=C(Oc1ccc(Br)cc1C(=S)N1CCOCC1)c1cccc([N+](=O)[O-])c1`: the Potency result was “inactive”.

`CC(=O)Nc1cc(C(=O)N2CCc3c(Cl)cccc3C2)cc2ncn(CCc3ccccn3)c12`: the Potency entry is “inactive”.

As to `CC=CCn1c(SCCCc2ccccc2)nc2c1c(=O)[nH]c(=O)n2C`, the Potency was 20.6 µM (active).

Turning to `COc1ccc(NC(=O)C2=NNC(=O)CC2)cc1S(=O)(=O)N1CCCCC1`, the Potency entry is “inactive”.

For `CSCCC(NC(=O)COc1ccccc1)C(=O)OCCOc1ccc(F)cc1` (stereo not given), the Potency entry is “inactive”.

On to `CC(C)NC(=O)C1(C)CCCCCN1C(=O)c1ccc(-c2ccccc2)cc1` (stereo not given), for which the Potency was 9.2 µM (active).

Take `CCN(CC)S(=O)(=O)c1ccc(NC(=O)c2cccnc2Cl)c(NC(=O)c2cccnc2Cl)c1`: the Potency entry is “inactive”.

`O=C(NCCN1CCOCC1)c1ccc2c(c1)ncn2C1CCCC1`: the Potency entry is “inactive”.

As to `CCC1CCCCN1C(=O)CSc1nc2c(c(=O)n(C)c(=O)n2C)n1C` (stereo not given), the Potency result is “inactive”.

On to `CC(C)Oc1ccc(Cc2n[nH]c(=S)n2Cc2ccccc2)cc1Cl`, for which the Potency entry was “inactive”.

`COC(=O)c1ccc(NC(=O)CSc2nnc(-c3ccncc3)n2C)cc1`: the Potency entry is “inactive”.

Take `CCC1(C)N(O)C(C)(C)C(c2ccc(OC)cc2)=[N+]1[O-]` (stereo not given): the Potency result was “inactive”.

As to `CCOC(=O)c1[nH]c2ccccc2c1N=C(C)N(CC)CC`, the Potency result is “inactive”.

With `Cc1ccc(-c2nn(-c3ccccc3)cc2CN(Cc2ccccc2)C(=O)CCC(=O)O)o1`, the Potency entry is “inactive”.

For the compound `CCOC(=O)CSc1ncc(-c2cccc(Cl)c2)cn1`, the Potency result is “inactive”.

Regarding `Cc1ccccc1NC(=O)CSC(=O)c1ccccc1`, the Potency result was “inactive”.

As to `CCN1CCN(c2cc(C)c3cc(NC(=O)c4cc(Cl)ccc4OC)ccc3n2)CC1`, the Potency was 4.11 µM (active).

Regarding `CC1(C)Cc2cccc(OCC(N)=O)c2O1`, the Potency result is “inactive”.

In the case of `O=C(Nc1nnc(S(=O)(=O)N2CCCCCC2)s1)c1cccc(Br)c1`, the Potency is 4.61 µM (active) and 20.6 µM (active).

With `Cc1c(C(=O)NCc2ccccc2Br)oc2ccc3c(c12)C(=O)CC(C)(C)O3`, the Potency was 16.4 µM (active).

For `O=C(O)/C=C/c1ccc(OCCCF)cc1`, the Potency result was “inactive”.

Turning to `COc1ccc(S(=O)(=O)NCc2ccc(C(=O)N(C)Cc3ccco3)cc2)cc1`, the Potency entry was “inactive”.

Take `Cc1cc(C)cc(NS(=O)(=O)c2ccc3[nH]cc(C(=O)N4CCCCC4)c(=O)c3c2)c1`: the Potency entry is “inactive”.

For the compound `CSCCC(NC(=O)c1ccccc1)C(=O)N1CCN(Cc2ccc(Cl)cc2)CC1` (stereo not given), the Potency is 10.3 µM (active).

As for `c1ccc(-c2ccnc3nc(-n4cccc4)nn23)cc1`, the Potency result was “inactive”.

Take `CCSc1nnc(NC(=O)c2ccc(C)cc2)s1`: the Potency entry is “inactive”.

`Cc1ccc(C)c(S(=O)(=O)N2CC(=O)Nc3ccccc32)c1`: the Potency entry was “inactive”.

Turning to `O=C(CSc1ccsc1[N+](=O)[O-])N1CCCCC1`, the Potency entry was “inactive”.

For the compound `C=C1C([C@@]2(C)C(OC(C)=O)CC(=O)O[C@@](C)(COC(C)=O)C2CC(=O)OC)C(OC=O)C(OC(=O)C(O)C(C)CC)[C@]2(C)C(c3ccoc3)CC(=O)C12O` (stereo not given in full), the Potency is 4.61 µM (active).

Take `CC(Nc1nc(N2CCCC2)nc2ccccc12)c1ccccc1` (stereo not given): the Potency is 20.6 µM (active).

In the case of `O=c1c2ccccc2ncn1CCCCOc1ccccc1F`, the Potency entry is “inactive”.

On to `CCOC(=O)C1(Cc2cccc(OC)c2)CCCN(S(=O)(=O)c2cccnc2)C1` (stereo not given), for which the Potency result was “inactive”.

Take `CCOC(=O)c1cnc2c(C)cc(Cl)cc2c1NCCc1ccc(OC)c(OC)c1`: the Potency entry was “inactive”.

With `O=C(Nc1ccccc1Cl)O/N=C(/c1ccccc1)c1ccccn1`, the Potency entry is “inactive”.

For `COc1ccc(OCC(=O)Nc2nnc(-c3ccco3)s2)cc1`, the Potency entry is “inactive”.

Take `Oc1ccccc1CN1CCN(C(c2ccccc2)c2ccccc2)CC1`: the Potency was 16.4 µM (active).

Consider `O=c1c2cc(Br)ccc2nc(-c2cccc(Cl)c2)n1O`, for which the Potency was 23.1 µM (active).

As for `COC(=O)c1ccc2c(=O)n(CCN3CCOCC3)c(SCC(=O)Nc3cccc(OC)c3)nc2c1`, the Potency result was “inactive”.

For `CCCOc1ccc(Cc2c(O)nc(SC)[nH]c2=O)cc1C`, the Potency result was “inactive”.

As to `CN1CCN(C(=O)N2c3ccccc3CCc3ccccc32)CC1`, the Potency entry was “inactive”.

With `C=CCNCCCCOc1ccccc1`, the Potency entry was “inactive”.

`O=S(=O)(NCCc1csc(-c2ccccc2)n1)c1cccnc1`: the Potency result was “inactive”.

Take `CCc1ccc(NC(=O)CCNS(=O)(=O)c2cccs2)cc1`: the Potency entry was “inactive”.

In the case of `COc1ccc(-n2ncc3c(SCC(=O)NNC(C)=O)ncnc32)cc1`, the Potency result was “inactive”.

As for `CCOC(=O)C(Cc1ccccc1)NC(=O)CCC(=O)c1ccc(OC)cc1` (stereo not given), the Potency result is “inactive”.

In the case of `Cc1cc(C(=O)NNC(=O)c2cccc(S(=O)(=O)N3CCOCC3)c2)c2ccccc2n1`, the Potency entry was “inactive”.

As for `COC(=O)c1cc(-c2cccs2)nc2ccccc12`, the Potency entry is “inactive”.

For `CCCCn1c(N)c(N(Cc2ccccc2OC)C(=O)COc2cc(C)ccc2Cl)c(=O)[nH]c1=O`, the Potency result was “inactive”.

`COc1ccc(-c2nc(CCNC(=O)c3ccc(Br)o3)cs2)cc1`: the Potency is 20.6 µM (active) and 18.4 µM (active).

For `Cc1ccc(C)c(S(=O)(=O)n2nc(C)c(S(=O)(=O)N3CCC(C)CC3)c2C)c1`, the Potency result was “inactive”.

On to `O=C1NC[C@@H](CCCCN2CCN(CCc3ccc(O)cc3)C(=O)C2=O)N(CC2CCCCC2)C1=O`, for which the Potency entry is “inactive”.

For the compound `CCC(=O)N1CCc2cc(S(=O)(=O)CCC(=O)N3CCN(c4ccccc4F)CC3)ccc21`, the Potency result was “inactive”.

`C/C(N)=C(\C#N)C(=O)NCCc1ccccn1`: the Potency entry is “inactive”.

Take `C[n+]1ccccc1C1CCCC/C1=N\Nc1ccc([N+](=O)[O-])cc1[N+](=O)[O-]` (stereo not given): the Potency result is “inactive”.

Turning to `CC(=O)Nc1ccc(C(=O)CSc2nnc(Cc3ccccc3)o2)cc1`, the Potency result is “inactive”.

For `CN1CCN(S(=O)(=O)c2cccc(C(=O)O)c2)CC1`, the Potency entry is “inactive”.

As for `N[C@@H](Cc1ccccc1)C(=O)N1CCOCC1`, the Potency entry is “inactive”.

`CCOC(=O)N1CCC(c2cc(=O)n(-c3ccccc3)[nH]2)CC1`: the Potency result was “inactive”.

For the compound `CCn1cc(C(=O)N2CC=C(c3ccccc3)CC2)c(=O)c2ccc(C)nc21`, the Potency result was “inactive”.

With `Cc1[nH]n(-c2ccc(Cl)cc2)c(=O)c1/C=N/n1c(C)nc2ccccc2c1=O`, the Potency was 18.4 µM (active).

For the compound `O=C(CO/N=C/c1ccccc1OC(F)F)NC1CCCC1`, the Potency result was “inactive”.

With `O=C(CCCOc1ccccc1)NCc1ccco1`, the Potency result was “inactive”.

Regarding `COC1=NC2=NCCN2C(OC)=N1`, the Potency result is “inactive”.

For `CCNC(=S)NNC(=O)c1ccc2ncccc2c1`, the Potency result is “inactive”.

As for `O=C(Nc1cc(S(=O)(=O)N2CCOCC2)ccc1OCC(F)(F)F)c1ccc(N2CCCC2=O)cc1`, the Potency entry was “inactive”.

`CCCCN1C(=O)/C(=C/C=C2/C=Cc3ccccc3N2CC)SC1=S`: the Potency was 8.2 µM (active).

Take `Cc1cc(OCc2cc(C(=O)NCc3cc(C(C)C)no3)no2)cc(C)c1Cl`: the Potency result is “inactive”.

For the compound `O=C(NCCCN1CCCCCC1)C1CC(=O)N(C2CCCC2)C1` (stereo not given), the Potency entry is “inactive”.

As to `CC1CCCCN1S(=O)(=O)CCNC(=O)c1ccccc1` (stereo not given), the Potency entry is “inactive”.

Turning to `CC(C)(C)OC(=O)NC(Cc1ccccc1)C(=O)NC(CSC1CCCCO1)C(=O)NN` (stereo not given), the Potency result is “inactive”.

Regarding `CC(C)[C@H](NC(=O)Nc1ccc(S(N)(=O)=O)cc1)C(=O)O`, the Potency entry was “inactive”.

In the case of `CCOc1cc(C(=O)Nc2ncccn2)cc(OCC)c1OCC`, the Potency entry is “inactive”.

With `COCCn1c(CN(Cc2ccccc2)Cc2ccccc2)nc2c1c(=O)n(C)c(=O)n2C`, the Potency was 25.9 µM (active).

`Cc1ccccc1CN1CCC(CNC(=O)c2cc3ccc4cccnc4c3[nH]2)CC1`: the Potency was 23.1 µM (active).

Turning to `Cc1ccc(C)n1-c1ccncc1`, the Potency entry was “inactive”.

In the case of `CN(C)C(CNC(=O)Cc1ccc([N+](=O)[O-])cc1)c1ccccc1` (stereo not given), the Potency entry is “inactive”.

Regarding `CCCCc1ccc(S(=O)(=O)NC(=O)C2(C)CCN2C(=O)c2c(C)noc2C)cc1` (stereo not given), the Potency result was “inactive”.

Consider `CCn1cc(C(=O)NCC(=O)NC(C)(C)CO)c(=O)c2cc3c(cc21)OCO3`, for which the Potency result is “inactive”.

Turning to `Cc1nc(NC(CC(C)C)C(=O)O)c2nc(C)oc2n1` (stereo not given), the Potency result is “inactive”.

With `COc1ccc(Cn2nnc3c(=O)[nH]c(C4CCN(C(=O)c5ccccc5Cl)CC4)nc32)cc1`, the Potency result was “inactive”.

With `O=C(NCCCN1CCCCC1)c1ccc2c(c1)NC(=O)C(N1CCOCC1)S2` (stereo not given), the Potency entry was “inactive”.

`O=c1oc2ccc(C#CC3(O)CCCCC3)cc2cc1-n1cc(-c2ccsc2)nn1`: the Potency entry was “inactive”.

`O=C1NC[C@H](CCCCN2C[C@H](Cc3ccccc3)N(Cc3ccccc3)C(=O)C2=O)N(CCc2ccc(O)cc2)C1=O`: the Potency entry is “inactive”.

Turning to `CCOC(=O)c1ccc(-n2c(CCC(=O)O)ccc2-c2ccccc2)cc1`, the Potency entry is “inactive”.

Turning to `O=C(NC(=O)c1ccccc1N1CCCCC1)Nc1ccc(Br)cc1`, the Potency entry is “inactive”.

Regarding `COc1cc(C(=O)N2CCN(C/C=C/c3ccccc3)CC2)cc(OC)c1C`, the Potency was 29.1 µM (active).

As for `Cc1nnc(NC(=O)CCC(=O)N2CCC(C)CC2)s1`, the Potency result is “inactive”.

Regarding `Cc1cnc(CNc2cc(-c3c(C)noc3C)ncn2)cn1`, the Potency result is “inactive”.

As to `COCCN1C(=O)C(=O)/C(=C(/O)c2ccc(S(=O)(=O)N3CCOCC3)cc2)C1c1ccc(O)c(OC)c1` (stereo not given), the Potency entry is “inactive”.

For `CCOc1ccc(-n2c(O)c(/C=N/Nc3nnc(C)c(=O)[nH]3)c3ccccc3c2=O)cc1`, the Potency was 0.92 µM (active).

As to `Cc1cc2c3ccccc3[nH]c(=O)n2n1`, the Potency result was “inactive”.

For `CC(=O)c1ccc(NC(=O)CCc2nnc3ccc(NCc4ccco4)nn23)cc1`, the Potency entry is “inactive”.

In the case of `O=C(NC(=S)NC1CCS(=O)(=O)C1)c1cccc([N+](=O)[O-])c1` (stereo not given), the Potency result is “inactive”.

As for `CCCCn1c(=S)[nH]c2ncccc2c1=O`, the Potency result was “inactive”.

Turning to `CCOc1ccc(CCNC(=O)COC(=O)CCS(=O)(=O)c2ccc(C)cc2)cc1OCC`, the Potency entry is “inactive”.

In the case of `Cc1ccc(C(=O)CSc2nnc(Cn3nnc4ccccc43)n2C)cc1`, the Potency result is “inactive”.

For the compound `Cc1cc(NC(=O)CCC2COc3ccccc3O2)no1` (stereo not given), the Potency entry is “inactive”.

For the compound `COc1ccc(/C(O)=C2/C(=O)C(=O)N(CC3CCCO3)C2c2ccc(OC)c(OC)c2)cc1` (stereo not given), the Potency result was “inactive”.

As for `Cc1nc2ccc(NC(=O)C3CCCCC3)cc2s1`, the Potency entry is “inactive”.

Take `CNC(=S)N1CCN(c2ccccn2)CC1`: the Potency result is “inactive”.

With `Fc1ccc2[nH]c3c(N4CCN(Cc5ccc6c(c5)OCO6)CC4)ncnc3c2c1`, the Potency is 2.31 µM (active).

Regarding `O=C(Cn1ncc2c3ccccc3n(Cc3ccccc3)c2c1=O)NCc1ccccn1`, the Potency result was “inactive”.

For `O=C1C(=O)N(CC2COc3ccccc3O2)c2ccccc21` (stereo not given), the Potency was 1.46 µM (active).

Consider `O=C(NCc1ccco1)/C(=C\c1cccc([N+](=O)[O-])c1)NC(=O)c1ccco1`, for which the Potency result is “inactive”.
